Source: PubChem BioAssay
LASV entry inh – inhibitors of Lassa virus binding or cell entry | Lassa virus pseudotype entry inhibition, cell reporter | 300,000 compounds, 1.2% hits | Potency, µM (titrated, usually from 37.9 µM), actives largely listed as inhibitors; calls by dose curve; tested in HEK293 cells; also: nearly all actives have a fitted effect of over 50% in size
AMA1 RON2 block – inhibitors of Plasmodium falciparum AMA1-RON2 interaction | AlphaScreen AMA1-biotinylated RON2 peptide binding | Potency, µM (series often up to 58.2 µM), hits mostly inhibitors | 360,000 compounds, 0.2% hits | AID 720542; active = well fitted inhibition curve with a large enough effect; inconclusive = small, poorly fitted or top-dose-only effect; inactive = no such curve, though single readings can be large or run the other way; also: nearly all actives have a fitted effect of over 45% in size
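AMA1 (3D7) with his tag at 25 nM final met compounds first, then biotinylated RON2 peptide at 25 nM; detection used donor plus acceptor beads, 10 µg/mL apiece, read by AlphaScreen after 30 min at room temperature.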
Shiga inhibitor – inhibitors of Shiga toxin in Vero cells. AID 2315. Vero cells, Shiga toxin protein synthesis inhibition reporter. 290,000 compounds, 9.2% hits. inhibition, % at 38.7 µM; in the data active = inhibition mostly above about 28%, no sharp cut-off; inactive = mostly below about 43%
CHX counter – counter-screen for Shiga toxin inhibitors: cycloheximide protein synthesis inhibition; max response, %; cell reporter, cycloheximide protein synthesis inhibition counterscreen; 300,000 compounds, 12% hits; in the data active = max response mostly above about 13%, no sharp cut-off; inactive = mostly below about 14%; also: read at 38.3 µM for the half of the compounds with a filed dose
Marburg entry inh – blocks Marburg virus binding to or entry into cells; Marburg virus pseudotyped entry inhibition, cell reporter; Potency, µM (doses to about 37.8 µM), usual class: inhibitors; 300,000 compounds, 1.8% hits; AID 540276; calls by dose curve; tested in HEK293 cells
Each line names hits and unclear results; the compound was inactive in the other large screens. This excerpt belongs to a sample that is enriched for hits.

O=C(NCc1ccccc1Cl)C(=O)NCC1OCCN1S(=O)(=O)c1cccs1 (centres undefined)	CHX counter 21.4
NC(=O)c1ccsc1NC(=O)COC(=O)Cc1ccccc1	none (no result: LASV entry inh, Shiga inhibitor, CHX counter, Marburg entry inh)
Cc1cccc(OC(=O)CSc2nnc(CNC(=O)c3ccccc3)o2)c1C	Marburg entry inh inconclusive (no result: AMA1 RON2 block, Shiga inhibitor, CHX counter)
Cn1c(COc2ccc(C(=O)O)cc2)nc2ccccc21	none (no result: LASV entry inh, Marburg entry inh)
O=C(NN=C1CCCCCCCCCCC1)c1ccncc1	none
CCCCCOP(=O)(OCCCCC)C1(NS(=O)(=O)c2ccccc2)C=CC(=O)c2ccccc21 (centres undefined)	LASV entry inh inconclusive, AMA1 RON2 block inconclusive, Marburg entry inh inconclusive
COc1cccc(/C=C/C(=O)c2ccc3c(c2)OCCO3)c1OC	LASV entry inh inconclusive, CHX counter 47, Marburg entry inh inconclusive (no result: Shiga inhibitor)
O=C(Cc1cccs1)N/N=C/c1ccco1	none
Cc1ccc(CN=C(N)Nc2nc(C)cc(C)n2)cc1	Marburg entry inh 11µM
O=C(Nc1ccc(Cl)cn1)c1cccc(F)c1	Shiga inhibitor 121, CHX counter 32, Marburg entry inh inconclusive
CCn1c2ccccc2c2nnc(N3CCN(c4ccc(OC)cc4)CC3)nc21	none (no result: AMA1 RON2 block, Shiga inhibitor, CHX counter, Marburg entry inh)
C/C(=N/NC(=O)c1ccc(Br)s1)c1ccncc1	CHX counter 16 (no result: LASV entry inh, Marburg entry inh)
COc1cccc(C(=O)N2N=C(c3ccccn3)CC2(O)C(F)(F)F)c1 (centres undefined)	none (no result: LASV entry inh, Marburg entry inh)
CC(=O)c1ccc(NS(=O)(=O)Cc2ccccc2)cc1	none
N#Cc1nc(Cc2ccccc2)oc1N1CCC(Cc2ccccc2)CC1	LASV entry inh 7.1µM, AMA1 RON2 block inconclusive
O=C1C(=O)N(C2CCN(S(=O)(=O)c3ccccc3)CC2)CCN1Cc1ccccc1	none (no result: AMA1 RON2 block, Shiga inhibitor, CHX counter, Marburg entry inh)
CC1CCCN(C(=O)CSc2nnc(-c3c[nH]c4ccccc34)o2)C1 (centres undefined)	LASV entry inh inconclusive, CHX counter 35
CCc1nn(CC(=O)NCCc2ccc(OC)c(OC)c2)c(=O)c2cc3occc3n12	LASV entry inh inconclusive (no result: AMA1 RON2 block, Shiga inhibitor, CHX counter)
Cc1[nH]nc(Nc2ccccc2)c1[N+](=O)[O-]	LASV entry inh inconclusive, CHX counter 31
Cc1ccc(/C=N/N2CCN(Cc3ccccc3)CC2)cc1	AMA1 RON2 block 13µM, CHX counter 17, Marburg entry inh inconclusive
COc1cc(C=O)ccc1OS(=O)(=O)c1ccccc1[N+](=O)[O-]	CHX counter 22
COc1ccc(CC(=O)Nc2cccc(-c3nnc(-c4ccco4)o3)c2)cc1	LASV entry inh inconclusive, Marburg entry inh inconclusive
COc1ccc(NC(=O)c2ccc(OC(F)F)cc2)cc1Cl	LASV entry inh inconclusive, Shiga inhibitor active, CHX counter 47.4
O=[N+]([O-])c1nn(-c2ccc3c(c2)OCCO3)n(O)c1=NC1CCN(Cc2ccccc2)CC1	none (no result: LASV entry inh, Marburg entry inh)
N#C/C(=C/c1ccc(N2CCOCC2)o1)c1nc2ccccc2[nH]1	LASV entry inh inconclusive, Shiga inhibitor 57.9, CHX counter 33.6, Marburg entry inh inconclusive
Cc1ccc(NC(=O)NCc2cccnc2)cc1	CHX counter 19
COc1cc2ccccc2cc1C(=O)Nc1ccc(Cl)cn1	CHX counter 16 (no result: LASV entry inh, Shiga inhibitor, Marburg entry inh)
c1cncc(CSc2ccc(-c3cccnc3)nn2)c1	Shiga inhibitor 67
CN(C)c1ccnc(Oc2ccc(Cl)cc2)c1C#N	LASV entry inh inconclusive, Shiga inhibitor 126.7, CHX counter 69.1
CCOc1ccc(-c2n[nH]c(C(=O)NN)c2C)cc1	LASV entry inh inconclusive, Shiga inhibitor 95, CHX counter 32, Marburg entry inh inconclusive
CC(C)NC(=O)Cn1ccc2cc(S(=O)(=O)N3CCCCCC3)ccc21	none (no result: AMA1 RON2 block, Shiga inhibitor, CHX counter, Marburg entry inh)
O=C(CSc1nc2ccccc2c(=O)n1-c1ccccc1F)Nc1ccc2c(c1)CCC2	LASV entry inh inconclusive, Marburg entry inh inconclusive
CC(=O)N(c1ccccc1)C(C(=O)c1ccccc1)c1ccccc1 (centres undefined)	LASV entry inh inconclusive, Marburg entry inh inconclusive (no result: Shiga inhibitor, CHX counter)
COc1cc2ncn(-c3cc(OCCc4ccccc4)c(C(N)=O)s3)c2cc1OC	LASV entry inh 18µM (no result: AMA1 RON2 block, Shiga inhibitor, CHX counter, Marburg entry inh)
S=C(NCCc1ccccc1)Nc1ccc(Br)cn1	none
O=C(Cc1ccc(Br)cc1)NNC(=O)Nc1ccc(Cl)cc1	Marburg entry inh inconclusive
CC1CCN(C(=O)COc2ncnc3ccccc23)CC1	Shiga inhibitor 37
Cc1c(Cl)cccc1N/C(=N/S(=O)(=O)c1cccs1)c1ccccc1	Marburg entry inh inconclusive
Cn1nnnc1SCc1cccc2ccccc12	none
CC(=O)NNC(=O)CCn1nnc2ccccc21	LASV entry inh inconclusive
Cc1c(/C=C/C(=O)c2ccc(C(C)C)cc2)cnn1C	LASV entry inh inconclusive, Shiga inhibitor 133, CHX counter 40
CC(NC(=O)OC(C)(C)C)C(=O)NC(CCC(=O)OCc1ccccc1)C(N)=O (centres undefined)	none
CN(C)c1ncnc2c1ncn2[C@H]1CN(Cc2cccs2)C[C@@H](CO)O1	none (no result: LASV entry inh, Shiga inhibitor, CHX counter, Marburg entry inh)
CCCCCCCCCCCCCCCC(=O)NCC(COP(=O)([O-])OCC[N+](C)(C)C)OCC (centres undefined)	Marburg entry inh 6.51µM (no result: AMA1 RON2 block, Shiga inhibitor, CHX counter)
Cc1ccc(C)c(NC(=O)CSc2nnc(NC(=O)C3CC3)s2)c1	none
Clc1cccc(Cl)c1C1Nc2cccc3cccc(c23)N1	LASV entry inh inconclusive, Marburg entry inh inconclusive
O=C(NNc1cccc(Cl)n1)c1ccc(Cl)cc1Cl	CHX counter 24, Marburg entry inh inconclusive
Cc1ccc(NC(=O)CSCC(=O)N(C)Cc2c(F)cccc2Cl)cc1	none (no result: LASV entry inh, Shiga inhibitor, CHX counter, Marburg entry inh)
N#Cc1nc(-c2ccc(F)cc2)oc1NCc1ccco1	Shiga inhibitor 86, CHX counter 13 (no result: LASV entry inh, Marburg entry inh)
Cc1ccc(-c2nc(N3CCOCC3)sc2C(=O)N2CCCCC2)cc1	none
COc1ccc(NC(=O)c2cccc(N3C(=O)c4cccc([N+](=O)[O-])c4C3=O)c2)cc1	CHX counter 24 (no result: LASV entry inh, Marburg entry inh)
Cc1ccc(-n2nc3c(=O)n(CC(=O)NCC(C)c4ccccc4)nc(C)c3c2C)cc1 (centres undefined)	none (no result: AMA1 RON2 block, Shiga inhibitor, CHX counter, Marburg entry inh)
C=CCN=C1NN=C(c2cc(C)n(CCOC)c2C)CS1	LASV entry inh inconclusive, Marburg entry inh inconclusive
COc1cc2nc(CN(C)Cc3ccc(OC)c(OC)c3OC)[nH]c(=O)c2cc1OC	Shiga inhibitor 36.8, CHX counter 11.3 (no result: LASV entry inh, Marburg entry inh)
CCOc1ccccc1N1CC(C(=O)Nc2ccccc2N2CCOCC2)CC1=O (centres undefined)	CHX counter 38
Cc1ccc(NC(NC(=O)c2cccnc2)C(Cl)(Cl)Cl)cc1 (centres undefined)	Marburg entry inh 16µM
O=C(NCc1ccco1)c1ccccc1	Marburg entry inh inconclusive
O=C(CSc1nnc(CNC(=O)c2cccc(F)c2)n1-c1ccccc1)Nc1ccccc1F	Marburg entry inh inconclusive (no result: AMA1 RON2 block, Shiga inhibitor, CHX counter)
C=Cn1c(C(=O)O)ccc1-c1ccc(CC)cc1	CHX counter 42 (no result: LASV entry inh, Marburg entry inh)
ClC1CCCC(Cl)C1Cn1nnc(N2CCCC2)n1 (centres undefined)	none (no result: LASV entry inh, AMA1 RON2 block, Shiga inhibitor, CHX counter)
OC[C@H]1OC(O)[C@@H](O)[C@@H](O)[C@H]1O (some centres undefined)	none (no result: LASV entry inh, AMA1 RON2 block, Marburg entry inh)
O=C(NCc1ccco1)c1ccc2c(=O)n(Cc3ccco3)c(SCC(=O)N3CCCC3)nc2c1	Shiga inhibitor 39, CHX counter 33, Marburg entry inh inconclusive
Cc1cccc(C(=O)Nc2cccnc2Cl)c1	CHX counter 12, Marburg entry inh inconclusive
Cc1ccc(NC(=O)N2CCc3ccccc3C2)c(C)c1	Shiga inhibitor 65, CHX counter 42, Marburg entry inh inconclusive
O=C(NCc1cccs1)c1cc(-c2cccc(Cl)c2)on1	Shiga inhibitor 44, CHX counter 26, Marburg entry inh inconclusive
